Source: PubChem
Most compounds without a hit are left out; they make up all but 5.7% or so of the library.
ssDAF-12 act = activates DAF-12 receptor from parasite S. stercoralis; HEK293 ssDAF-12/GRIP1 lit1-tk-luc reporter, luminescence; % of 3 µM dafachronic acid response; activation, % at 6.8 µM; 370,000 compounds, 1% hits;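 active = activation above the mean over all tested compounds plus 3 SD, cut at about 0.9% in these data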;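 note: 0% = DMSO-only wells and 100% = 3 µM delta7-dafachronic acid wells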
DAX1 inh-1 = inhibitors of DAX1 repression of SF-1 activated StAR promoter; HEK293T StAR-luciferase reporter, SF-1/DAX-1 repression relief; inhibition, % at 6.8 µM; 370,000 compounds, 1.1% hits;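 active = inhibition above the mean over all tested compounds plus 3 SD, cut at about 3.6% in these data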;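 note: 0% = DAX-1 cells with DMSO and 100% = cells lacking DAX-1 with DMSO; higher inhibition means more luminescence from relief of DAX-1 repression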
DAX1 inh-2 = inhibits human nuclear receptor DAX1; P51843; HEK293 Gal4-DAX1 luciferase reporter, luminescence; inhibition, % at 6.75 µM; 340,000 compounds, 0.99% hits; AID 504766;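 active = inhibition above the mean over all tested compounds plus 3 SD, cut at about 4.2% in these data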;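 note: 0% = DAX1-transfected cells with DMSO and 100% = empty-vector control cells with DMSO; inhibition shows as a rise in luminescence from relieved DAX1 repression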
AHR act = activates the human aryl hydrocarbon receptor | activation, % at 5 µM | P35869 | 320,000 compounds, 2.5% hits | AHR-responsive luciferase reporter cells, luminescence; in the data active = activation above about 47%;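 note: 0% = vehicle wells and 100% = reference agonist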
Target sequence (P35869 whole entry, looked up): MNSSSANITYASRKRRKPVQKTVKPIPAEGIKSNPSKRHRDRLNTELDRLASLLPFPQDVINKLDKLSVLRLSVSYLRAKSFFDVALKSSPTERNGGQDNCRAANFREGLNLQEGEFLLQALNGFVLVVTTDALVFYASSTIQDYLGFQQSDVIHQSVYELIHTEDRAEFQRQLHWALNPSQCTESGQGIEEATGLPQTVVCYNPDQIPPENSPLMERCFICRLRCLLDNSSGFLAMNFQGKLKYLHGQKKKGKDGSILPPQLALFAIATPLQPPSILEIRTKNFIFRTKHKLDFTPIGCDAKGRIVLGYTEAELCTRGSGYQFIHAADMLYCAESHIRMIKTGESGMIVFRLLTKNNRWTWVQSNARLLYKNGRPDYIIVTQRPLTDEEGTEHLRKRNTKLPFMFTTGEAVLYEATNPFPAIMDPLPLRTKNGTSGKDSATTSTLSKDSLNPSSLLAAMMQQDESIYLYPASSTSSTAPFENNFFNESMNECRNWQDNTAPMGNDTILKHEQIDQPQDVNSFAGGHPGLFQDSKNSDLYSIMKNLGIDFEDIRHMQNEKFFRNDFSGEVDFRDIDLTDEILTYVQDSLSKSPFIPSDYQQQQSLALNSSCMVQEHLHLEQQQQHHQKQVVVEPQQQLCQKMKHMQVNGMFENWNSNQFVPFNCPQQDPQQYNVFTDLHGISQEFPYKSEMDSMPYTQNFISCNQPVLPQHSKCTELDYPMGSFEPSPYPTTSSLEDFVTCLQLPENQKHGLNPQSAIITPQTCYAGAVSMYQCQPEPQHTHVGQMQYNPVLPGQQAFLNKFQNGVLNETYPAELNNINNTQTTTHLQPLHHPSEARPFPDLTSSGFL
hgDAF12 agonist = agonists of H. glycines DAF-12 nuclear receptor. HEK293 GAL4-hgDAF12 UAS-luciferase reporter, agonist luminescence; normalized to butyrate control. activation, % at 6.8 µM. 370,000 compounds, 1.8% hits. AID 687014;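 active = activation above a cutoff set at the mean of all screened compounds plus 3 SD, cut at about 10% in these data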;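 note: 0% = DMSO wells and 100% = sodium butyrate wells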
hcDAF-12 act = H. contortus DAF-12 activation, primary screen. HEK293 hcDAF-12 lit1-tk-luc reporter, luminescence; 0% DMSO, 100% Δ7-dafachronic acid. 370,000 compounds, 1.4% hits. AID 652067. activation, % at 6.8 µM;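 active = activation above the mean of all tested compounds plus 3 SD, cut at about 5.5% in these data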;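 note: 100% = response to 3 µM Δ7-dafachronic acid high control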
* marks the source's active call; other numbers are inactive results; · = not tested or not shown.

SMILES | ssDAF-12 act | DAX1 inh-1 | DAX1 inh-2 | AHR act | hgDAF12 agonist | hcDAF-12 act
CC(=O)c1ccc(NC(=O)CC(C)S(=O)(=O)c2ccc3c(c2)CCN3C(C)=O)cc1 (configuration not stated) | -1 | 4.1* | 0 | -1 | 0 | 1
Cc1ccc(-n2c(SCC(=O)N(C)C3CCS(=O)(=O)C3)nc3ccccc3c2=O)c(C)c1 (configuration not stated) | -2 | -1 | 0 | 1 | -4 | -3
Nc1ccccc1NC(=O)c1ccccc1N | 0 | 0 | 0 | 8 | 5 | 0
Cc1nc2cc3nc(C(F)(F)F)[nH]c3cc2[nH]1 | -2 | 1 | 0 | 50* | 2 | 1
Cc1cnc([N+](=O)[O-])n1CCOC(=O)NC(=O)c1ccccc1 | -1 | -1 | 0 | -1 | 1 | 1
O=C(Nc1nnc(C2CC2)s1)c1cccs1 | 0 | 3.8* | 0 | 15 | 5 | 1
Cc1cccc(OCC(=O)Nc2cc(C)c(C)cc2O)c1 | 0 | 1 | -1 | 11 | 3 | 3
O=C(NNc1nc2cc3c(cc2s1)OCO3)c1cccc(F)c1 | -1 | 2 | 0 | 77* | 2 | 2
O=C(Nc1ccc(F)cc1)c1c(Cl)nc2ccccn12 | -1 | 0 | 0 | 58* | 8 | 2
COc1ccccc1CC(=O)NNS(=O)(=O)c1ccc([N+](=O)[O-])cc1 | -1 | -1 | 6.1* | -1 | -2 | -1
CN(C(=O)CCN1CCCO1)C1CCCN(Cc2ccccc2F)C1 (configuration not stated) | -1 | 0 | 1 | 3 | 0 | -1
COc1cccc(NC(=O)C2=COCCO2)c1 | -1 | 3.7* | 3 | 8 | 2 | 4
NC(CSC(c1ccccc1)(c1ccccc1)c1cccc2ccccc12)C(=O)O (configuration not stated) | · | · | 4.5* | · | · | ·
COC(=O)/C(=C/Nc1cccc2ccccc12)[N+](=O)[O-] | 0 | 0 | 0 | 62* | -2 | 3
CSCCC(NC(=O)COc1cccc2ccccc12)C(=O)O (configuration not stated) | 1.0* | -1 | 1 | 3 | -3 | -1
CCOC(=O)c1nn(-c2ccc(C)c(C)c2)cc1O | -1 | 3 | 2 | 0 | 13* | 5
O=C(N/N=C/c1ccc(-c2ccc([N+](=O)[O-])cc2)o1)c1cccnc1 | -2 | 0 | · | 24 | 1 | 1
COc1cc(/C=N/NC(=O)Nc2ccccc2)ccc1OC(C)=O | 0 | 1 | 1 | 13 | 12* | 3
CC(C)(C)c1ccc(CN2N=C(/C=C/c3ccccc3)CCC2=O)cc1 | -1 | 1 | -1 | 1 | -2 | 0
O=C(CSc1cn[nH]n1)Nc1nc2ccccc2s1 | 0 | 1 | 1 | 43 | 5 | 6.0*
O=C(NC(=S)Nc1ccc(CN2CCOCC2)cc1)c1cc2ccccc2o1 | -2 | 0 | 0 | -1 | 0 | 0
FC(F)(F)c1ccc(C2NCCc3sccc32)cc1 (configuration not stated) | -1 | 1 | 1 | 65* | 5 | 3
O=C(c1ccccc1)N(CCCn1ccnc1)C(c1ccccc1)c1nc2ccccc2[nH]1 (configuration not stated) | -1 | 3.6* | · | · | 4 | 4
CCOc1ccc(C2N(c3cc(Cl)ccc3OC)C(=O)C3CCCN32)cc1OC (configuration not stated) | -2 | 1 | 5.4* | 7 | 1 | -2
Cc1ccc(Nc2cc(C)nc(N3CCOCC3)n2)cc1 | 0 | 1 | 1 | 35 | 4 | 5.7*
SMILES | ssDAF-12 act | DAX1 inh-1 | DAX1 inh-2 | AHR act | hgDAF12 agonist | hcDAF-12 act
N#Cc1c(-c2ccc(F)cc2)cc(-c2cccnc2)nc1N | -2 | 0 | -1 | 55* | -2 | 4
O=C(c1cccc(S(=O)(=O)NCc2ccccc2)c1)N1CCN(c2ccc(F)cc2)CC1 | -1 | -1 | 0 | -1 | -3 | -2
O=C(NNS(=O)(=O)c1ccc2ccccc2c1)c1cccs1 | -1 | 0 | 2 | 2 | -2 | -1
O=C(COC(=O)c1ccccc1C(=O)c1ccccc1)Nc1cccc([N+](=O)[O-])c1 | -2 | 0 | -2 | 0 | 2 | -1
CC(C)(CO)Nc1nc(Nc2ccccc2)nc(Nc2ccccc2)n1 | -2 | -1 | 0 | 5 | -1 | -3
COc1ccc(N2CC(C(=O)N[C@H](C(=O)NC3CCCCC3)C(C)C)CC2=O)cc1 (some centres not stated) | -1 | 0 | 2 | 2 | -1 | 1
COc1ccc(C(=O)c2ccccc2)cc1 | 16* | 1 | 2 | 6 | 0 | 2
O=c1c(Cc2c(F)cccc2Cl)c(O)ccn1CCCn1ccnc1 | -1 | 0 | 4.3* | 12 | 2 | 0
O=C(NCCN1CCC(Cc2ccccc2)CC1)C1CCCN(S(=O)(=O)c2ccc(Br)s2)C1 (configuration not stated) | -2 | -3 | · | · | -3 | -5
CN(C)c1ccc(-c2noc(C3CCN(S(=O)(=O)c4ccc(C(=O)O)cc4)CC3)n2)cc1 | -2 | 0 | 1 | -2 | 1 | -2
Nc1c(C(=O)Nc2ccc(Br)cc2)sc2nc(-c3ccco3)ccc12 | -1 | 0 | -1 | 60* | 3 | 3
CN(C)c1ccc(-c2csc(C(O)(c3ccccc3)C(F)(F)F)n2)cc1 (configuration not stated) | 0 | 0 | · | · | -1 | 1
Cn1[nH]c(=O)c(Cl)c(Cl)c1=O | -1 | 0 | 1 | 1 | 1 | -1
O=C(CSc1ccccc1)NC(=O)NCc1ccccc1 | -1 | 0 | 0 | 8 | 4 | 2
O=C(Nc1ccccn1)c1cc2ccccc2cc1O | · | · | 3 | 68* | · | ·
CCOc1ccccc1C(=O)Nc1ccc2c(c1)C(=O)NC2=O | 0 | 1 | 2 | 47* | -2 | 0
COc1ccc(/C=N/NC(=O)c2ccccc2O)cc1CN1CCOCC1 | 0 | 0 | -1 | 15 | 6 | 6.0*
Cc1ccc(C(=O)CSc2ncnc3ccccc23)o1 | 0 | 0 | 0 | 11 | 8 | 3
CC(=O)N1C(=O)c2cccc3cccc(c23)C(=O)N1C(C)=O | · | · | · | 1 | · | ·
O=C1C(=O)c2c(C(=O)c3ccccc3)coc2-c2ccccc21 | -1 | -1 | 0 | 52* | 7 | -1
O=C(Nc1ccccc1C(=O)NCCc1ccccc1)c1cnccn1 | 0 | 1 | 0 | 61* | 6 | 3
Cc1ccc(S(=O)(=O)N[C@H](C(=O)N2CCC(C(=O)N[C@@H](CC(=O)O)C(=O)O)CC2)C(C)C)cc1 | -1 | 1 | 8.8* | -2 | 0 | 0
Cc1ccc(Cc2c(-c3ccc(C#N)cc3)nc3c(C)cc(Br)cn23)cc1 | 1.0* | 0 | · | · | 4 | 0
O=C(NCc1ccccc1)C(c1ccc(C(F)(F)F)cc1)n1c(=O)c(-c2ccccc2)nc2ccccc21 (configuration not stated) | -1 | 0 | · | · | -1 | 1
COc1ccc(OC)c(/C=N/NC(=O)c2cc3c(OC)c(OC)ccc3[nH]2)c1 | -2 | -1 | -1 | 79* | 1 | 0
CCCn1nc2cc(C(=O)NCc3ccc4c(c3)OCO4)ccc2c1OCC | -1 | 0 | 0 | -1 | -2 | -1
